Experimental data: PubChem BioAssay (NCI)
About 79,000 compounds went through this panel and 15% of them were active in at least one assay; those are over-represented in the sample as a whole. Activity calls are given as the source filed them. No stated cut-off is given here; in the data, active means growth inhibition above about 70%; inactive means the rest.

Key:
[1] = NCI Yeast Anticancer Drug Screen. Data for the rad50 strain (AID 155);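 further: 0% = growth of vehicle-only cultures of the same strain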; settings: S. cerevisiae rad50 strain growth inhibition, active compounds read high
Method in brief: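 Growth of the mutant yeast was measured after compound exposure and referenced to vehicle-treated cultures.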

[2] = NCI Yeast Anticancer Drug Screen. Data for the mec2-1 strain (AID 157); settings: S. cerevisiae mec2-1 strain, active compounds read high
Method in brief: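 Cells of the genetically defined mec2-1 yeast strain are incubated with test compound. Inhibition of growth is calculated against vehicle-treated controls.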

[3] = NCI Yeast Anticancer Drug Screen. Data for the sgs1 mgt1 strain (AID 161);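 further: 0% = growth of cultures given vehicle only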; settings: S. cerevisiae sgs1 mgt1 strain, active compounds read high
Method in brief: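 Genetically altered yeast, compound exposure, growth inhibition relative to vehicle.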

[4] = NCI Yeast Anticancer Drug Screen. Data for the cln2 rad14 strain (AID 165);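 further: 0% = growth equal to vehicle treated cultures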; settings: S. cerevisiae cln2 rad14 strain, active compounds read high
Method in brief: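 The screen exposed genetically defined yeast (cln2 rad14) to test compounds and scored growth inhibition relative to vehicle-treated controls.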

[5] = NCI Yeast Anticancer Drug Screen. Data for the bub3 strain (AID 167); settings: S. cerevisiae bub3 mutant strain, active compounds read high
Method in brief: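 Whole-cell yeast assay. The mutant strain was incubated with compounds, and growth inhibition was determined by comparison with vehicle-treated cells.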

[6] = NCI Yeast Anticancer Drug Screen. Data for the mlh1 rad18 strain (AID 175); settings: S. cerevisiae mlh1 rad18 strain growth inhibition, active compounds read high
Method in brief: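 Compound-treated yeast growth, normalised to vehicle controls. Strain bears defined DNA repair mutations.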

[7] = at 5.0 µM (retest, dose inferred, filed as 0.5)
[8] = at 50.0 µM (retest, dose inferred, filed as 5.0)

Measured: growth inhibition

Cn1c(-c2ccccc2)c(CCNC(=O)C2CCC2)c2ccccc21
inactive: [1]; [7] 18% | [1]; [8] 18% | [2]; [7] 14% | [2]; [8] 14% | [3]; [7] 12% | [3]; [8] 12% | [4]; [7] 7% | [4]; [8] 7% | [5]; [7] 11% | [5]; [8] 11% | [6]; [7] 18% | [6]; [8] 18%
active: [1]; at 50.0 µM 81.2% | [2]; at 50.0 µM 86% | [3]; at 50.0 µM 79.2% | [4]; at 50.0 µM 77.3% | [5]; at 50.0 µM 79.2% | [6]; at 50.0 µM 75.2%

O=C1CCC(Cc2ccc(Cl)cc2Cl)C(=O)N1 (configuration not stated)
active: [3]; [8] 95% | [3]; at 50.0 µM 92.8%
inactive: [1]; [7] -8% | [1]; [8] 3% | [1]; at 50.0 µM -7.6% | [2]; [7] -3% | [2]; [8] -6% | [2]; at 50.0 µM 6.15% | [3]; [7] 45% | [4]; [7] -4% | [4]; [8] -2% | [4]; at 50.0 µM -68.7% | [5]; [7] -4% | [5]; [8] 0% | [5]; at 50.0 µM -47.7% | [6]; [7] -5% | [6]; [8] 3% | [6]; at 50.0 µM -7%

Fc1ccc(CSC(=S)Nc2ccc(F)cc2)cc1
active: [6]; at 50.0 µM 78.7%
inactive: [1]; [7] 5% | [1]; [8] 29% | [1]; at 50.0 µM 69.5% | [2]; [7] 0% | [2]; [8] 16% | [2]; at 50.0 µM 47.6% | [3]; [7] 2% | [3]; [8] 29% | [3]; at 50.0 µM 68.3% | [4]; [7] -9% | [4]; [8] -4% | [4]; at 50.0 µM 32.5% | [5]; [7] -6% | [5]; [8] 8% | [5]; at 50.0 µM 27.6% | [6]; [7] -3% | [6]; [8] 19%

CC(=O)NC1=C(Sc2ccc([N+](=O)[O-])cc2)C(=O)c2ccccc2C1=O
inactive: [1]; at 50.0 µM 61.4% | [2]; at 50.0 µM 11.1% | [3]; at 50.0 µM 21.9% | [4]; [7] 46% | [4]; [8] 13% | [4]; at 50.0 µM -18.1% | [5]; [8] 5% | [5]; at 50.0 µM 62% | [6]; at 50.0 µM 51.5%
active: [1]; [7] 96% | [1]; [8] 98% | [2]; [7] 98% | [2]; [8] 96% | [3]; [7] 98% | [3]; [8] 99% | [5]; [7] 75% | [6]; [7] 98% | [6]; [8] 99%

C/C=C/C(=O)N1c2ccccc2CC1c1c(C)[nH]c2ccccc12 (configuration not stated)
inactive: [1]; [7] 7% | [2]; [7] 3% | [3]; [7] 3% | [4]; [7] 2% | [5]; [7] 6% | [6]; [7] 22%
active: [1]; [8] 90% | [1]; at 50.0 µM 94.3% | [2]; [8] 96% | [2]; at 50.0 µM 94.8% | [3]; [8] 95% | [3]; at 50.0 µM 94.3% | [4]; [8] 86% | [4]; at 50.0 µM 96% | [5]; [8] 86% | [5]; at 50.0 µM 95.5% | [6]; [8] 96% | [6]; at 50.0 µM 96.6%

Cc1cn(C2CC(Br)C(COC(c3ccccc3)(c3ccccc3)c3ccccc3)O2)c(=O)[nH]c1=O (configuration not stated)
inactive: [1]; [7] 10% | [2]; [7] 6% | [3]; [7] 8% | [3]; [8] 33% | [4]; [7] 2% | [5]; [7] 6% | [6]; [7] 8%
active: [1]; [8] 97% | [1]; at 50.0 µM 97.6% | [2]; [8] 99% | [2]; at 50.0 µM 98.3% | [3]; at 50.0 µM 98.2% | [4]; [8] 97% | [4]; at 50.0 µM 96.8% | [5]; [8] 99% | [5]; at 50.0 µM 96.2% | [6]; [8] 98% | [6]; at 50.0 µM 97.9%

CCC1=C(c2ccc(OC(C)=O)cc2)Cc2cc(OC(C)=O)ccc21
inactive: [1]; [7] -14% | [1]; [8] 64% | [1]; at 50.0 µM -4.5% | [2]; [7] -13% | [2]; [8] 67% | [2]; at 50.0 µM -9% | [3]; [7] -3% | [3]; at 50.0 µM 5.55% | [4]; [7] -9% | [4]; at 50.0 µM 4% | [5]; [7] -3% | [5]; at 50.0 µM 26% | [6]; [7] -13% | [6]; at 50.0 µM 4.55%
active: [3]; [8] 72% | [4]; [8] 79% | [5]; [8] 83% | [6]; [8] 84%

O=[N+]([O-])c1cc(Cl)cc2c1nc(NCCO)c1ccccc12
inactive: [2]; [7] 26% | [2]; [8] 67% | [2]; at 50.0 µM 45.2% | [3]; [7] 63% | [4]; [7] 46% | [4]; at 50.0 µM 65% | [5]; [7] 20%
active: [1]; [7] 76% | [1]; [8] 90% | [1]; at 50.0 µM 75.1% | [3]; [8] 93% | [3]; at 50.0 µM 79.7% | [4]; [8] 79% | [5]; [8] 85% | [5]; at 50.0 µM 79.9% | [6]; [7] 86% | [6]; [8] 93% | [6]; at 50.0 µM 89.5%

Cn1c(=O)cc[nH]c1=O
inactive: [1]; [7] -1% | [1]; [8] 3% | [1]; at 50.0 µM 4.85% | [2]; [7] 0% | [2]; [8] -1% | [2]; at 50.0 µM 3.9% | [3]; [7] 0% | [3]; [8] 2% | [3]; at 50.0 µM 5.45% | [4]; [7] 0% | [4]; [8] -1% | [4]; at 50.0 µM -0.75% | [5]; [7] 1% | [5]; [8] -5% | [6]; [7] -5% | [6]; [8] 1% | [6]; at 50.0 µM 14.2%
active: [5]; at 50.0 µM 98.8%
